Data on 37 compounds can be found in article PMC5540273 (PLoS ONE, 2017).

The structures appear in SMILES notation.
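Also: KINOMEscan kinase panel screen.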

In the first assay the test system is MYO3B. The conditions noted are these: concentration: 1 μM, replicates: in singlicate; n = 1.
Consider `Cc1ccc(C(=O)N2CC[C@@H](O)C2)cc1-n1c(C)cc(OCc2ccc(F)cc2F)c(Br)c1=O`, for which the “%Inh” value worked out at 0%.

As for `Cl.c1ccc(-c2ccc3c(Nc4ccc5[nH]ccc5c4)ccnc3c2)nc1` [GW440138], the “%Inh” value came out at 0%. Take `CCc1ccc(-c2ccc3c(c2)-c2c(cnn2C)S(=O)(=O)N3C)cc1`: the “%Inh” value turned out to be 25%. For the compound `COc1ccc(Nc2nccc(NCCNC(=O)c3cc4ccccc4s3)n2)cc1` [GSK1379896], the “%Inh” value was 0%.

Take `Nc1ncc(-c2ccc3nccc(-c4ccncc4)c3c2)cc1S(=O)(=O)N1CCOCC1` [GSK1627798]: the “%Inh” value came out at 0%.

Take `O=C(Nc1n[nH]c2cc(-c3ccoc3)ccc12)C1CC1` [SB-738481]: the “%Inh” value is on record as 0%.

A further assay relates to T1, NDR1.
T1 construct: gene STK38
Conditions: concentration: 1 μM, replicates: in singlicate; n = 1.
As for `O=C(O)C(F)(F)F.O=C(O)C(F)(F)F.O=c1[nH]ccc2nc(N[C@@H]3CCCNC3)nc(Nc3ccc(S(=O)(=O)N4CCOCC4)cc3)c12` [GSK2177277], the “%Inh” value is 97.4%. Still for that read-out and setting: the value for `COc1cc(Nc2nccc(N3CCC(NC(=O)c4cc5ccccc5s4)C3)n2)cc(OC)c1OC` (stereo not shown) [GSK1379760] was 12%; that for `CN1CCN(Cc2cccc(-c3ccc4c(Nc5ccc(Oc6ccccc6)cc5)ccnc4c3)c2)CC1` [GW578342] was 14%; that for `Fc1ccc(-c2ncn(C3CCNCC3)c2-c2ccnc(Oc3ccc(-c4ccccc4)cc3)n2)cc1` [SB-245391] was 31%. `Cc1ccc(S(=O)(=O)Nc2ccc(Nc3nccc(Nc4cccc5[nH]ncc45)n3)cc2)cc1` [GSK581271]: the “%Inh” value came to 0%.

For `COC(=O)Nc1nc2ccc(Oc3ccc(NC(=O)Nc4cc(C(F)(F)F)ccc4F)cc3)cc2n1C.Cl` [GW692089], the “%Inh” value came to 24%. Same read-out and setting: for `O=C(Nc1n[nH]c2nc(-c3ccc(O)cc3)ccc12)C1CC1` [SB-710363] the value was 0%; for `CNC(=O)c1ccccc1Nc1nc(Nc2ccc(N3CCOCC3)cc2)ncc1Cl.Cl` [GSK1576028], 97.9%. Regarding `Cl.NC(=O)c1cccc(Nc2nccc(Nc3ccc(Oc4c(Cl)cccc4Cl)c(Cl)c3)n2)c1` [GW659009], the “%Inh” value turned out to be 17%.

Turning to `COc1cc(Nc2nccc(-c3c(-c4cccc(NC(=O)c5c(F)cccc5F)c4)nn4ccccc34)n2)cc(OC)c1OC` [GSK323521], the “%Inh” value is on record as 22%.

`Cn1cc(-c2ccc3c(c2)CCN3C(=O)Cc2cccc(F)c2)c2c(N)ncnc21` [GSK2603358]: the “%Inh” value stood at 0%. On the same count and under the same terms, the value for `Cc1cccc(Nc2nc(N[C@H]3CCNC3)ncc2C(N)=O)c1.Cl` [GSK2197149] was 0%; that for `c1ccc(-c2n[nH]cc2Nc2ccnc3ccccc23)nc1` [GW694077] was 0%; that for `CN(C)Cc1ccc(-c2ccc3c(Nc4ccc(Oc5ccccn5)cc4)ccnc3c2)o1` [GW567148] was 6%. Still for that read-out and setting: for `CCS(=O)(=O)c1ccc(OC)c(Nc2nccc(-c3c(-c4cccc(NC(=O)c5c(F)cccc5F)c4)nn4ncccc34)n2)c1` [GSK326180] the value was 0%; for `COc1cccc(C2=C(Nc3ccc(Cl)c(C(=O)O)c3)C(=O)NC2=O)c1` [SB-390769], 100%. Same read-out and setting: for `COc1cccc(NC(=O)NC2CCN(c3ccnc(Nc4cc(OC)c(OC)c(OC)c4)n3)C2)c1` (stereo not shown) [GSK1379763] the value was 0%. For the compound `Cc1ccc(C)c(NC(=O)NC2CCN(c3ccnc(Nc4ccc(F)cc4)n3)C2)c1` (stereo not shown) [GSK1379720], the “%Inh” value was 0%. The same measure, in the same setting: for `Cc1ccc(F)c(C(=O)Nc2cccc(-c3nn4ccccc4c3-c3ccnc(Nc4cccc(F)c4)n3)c2)c1F` [GSK361061] the value was 15%; for `Cc1occc1-c1ncc(OC[C@@H](N)Cc2c[nH]c3ccccc23)cc1-c1ccc2[nH]nc(C)c2c1.O=C(O)C(F)(F)F` [GSK682037], 30%; for `COc1ccc(Nc2nccc(N3CCC(NC(=O)Nc4cccc(OC)c4)C3)n2)cc1` (stereo not shown) [GSK1379742], 0%.

As to `CC(=O)N1CCN(c2ccc(Nc3nccc(-c4sc(C(C)C)nc4-c4cccc(NS(=O)(=O)c5cccc(Cl)c5)c4)n3)cn2)CC1` [GSK1660437], the “%Inh” value is recorded as 14%. The same measure, in the same setting: the value for `Nc1ncnc2c1nc(-c1ccccc1)n2-c1ccccc1` [SKF-97293] was 32%. The same measure, in the same setting: the value for `O=C(NC1CCN(c2ccnc(Nc3ccc(F)cc3)n2)C1)c1cc2ccccc2s1` (stereo not shown) [GSK1379716] was 8%; that for `COc1cccc(C(=O)Nc2cccc(Oc3ccc4nc(NC(=O)C5CC5)cn4n3)c2)c1` was 19%. The same measure, in the same setting: the value for `Cl.Cl.NCC(C(=O)Nc1cc(Br)c(-c2ccnc3[nH]ccc23)s1)c1ccccc1` (stereo not shown) [GSK1269851] was 70%. As for `Cn1cc(-c2ccc3c(c2)CCN3C(=O)Cc2cccc(Cl)c2)c2c(N)ncnc21` [GSK2606590], the “%Inh” value is recorded as 0%. `COc1cc(Nc2ncc3c(C)nc(-c4cc5ccccc5[nH]4)n3n2)cc(OC)c1OC` [GW869516]: the “%Inh” value is on record as 10%.

With `O=C(Nc1cccc(-c2nn3ccccc3c2-c2ccnc(Nc3cccc(F)c3)n2)c1)c1c(F)ccc(F)c1Cl` [GSK357952], the “%Inh” value was found to be 41%. Still for that read-out and setting: for `C[C@@H](Oc1cc(-n2cnc3cc(-c4ccnc(NCCS(C)(=O)=O)c4)ccc32)sc1C(N)=O)c1ccccc1Cl` [GSK907232] the value was 0%. Still for that read-out and setting: the value for `COc1cccc(-c2ccc3c(NC(=O)C4CC4)n[nH]c3n2)c1` [SB-710903] was 10%. With `Cc1ccc(C(=O)N2CC[C@@H](O)C2)cc1-n1c(C)cc(OCc2ccc(F)cc2F)c(Br)c1=O`, the “%Inh” value is 26%. In the case of `Cl.c1ccc(-c2ccc3c(Nc4ccc5[nH]ccc5c4)ccnc3c2)nc1` [GW440138], the “%Inh” value came to 0%.

`CCc1ccc(-c2ccc3c(c2)-c2c(cnn2C)S(=O)(=O)N3C)cc1`: the “%Inh” value worked out at 0%. Take `COc1ccc(Nc2nccc(NCCNC(=O)c3cc4ccccc4s3)n2)cc1` [GSK1379896]: the “%Inh” value is 9%. On the same count and under the same terms, for `Nc1ncc(-c2ccc3nccc(-c4ccncc4)c3c2)cc1S(=O)(=O)N1CCOCC1` [GSK1627798] the value was 6%. As for `O=C(Nc1n[nH]c2cc(-c3ccoc3)ccc12)C1CC1` [SB-738481], the “%Inh” value was 6%.
